JNK3 blocker: blocks human JNK3 kinase activity; P53779; purified JNK3 kinase activity, HTS; inhibition, % at 8 µM; 0.61% of 60,000 active; AID 746; in the data active means inhibition above about 17%
Hsp90 inh: displaces geldanamycin probe from tumor Hsp90; 0.35% of 64,000 active; P07900; inhibition, % at 30 µM; AID 429; NCI-N417 lysate Hsp90, Cy3B-geldanamycin FP displacement;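 active means inhibition above 50%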
MKP-1 inh: blocks human MKP-1 phosphatase activity; 0.15% of 65,000 active; P28562; inhibition, %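 (compounds tested at a single concentration somewhere between 10 and 100 µM)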; recombinant MKP-1, OMFP hydrolysis fluorescence;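 active means inhibition above about 50%, limit read from the data; inconclusive means inhibition over screen mean plus 3 SD, below that limit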
PKA inh: PKA (human) kinase inhibition | P17612 | PKA Kemptide phosphorylation, Kinase-Glo ATP luminescence | inhibition, % at 6 µM | 0.1% of 65,000 active;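 active means inhibition above the screen-wide mean inhibition plus 3 SD, cut at about 21% in these data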
Cdc25B block: inhibitors of human Cdc25B phosphatase | P30305 | recombinant Cdc25B, OMFP fluorescence Ex485/Em525 | inhibition, %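 (compounds tested at 10 µM final in the well)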 | 0.1% of 65,000 active; in the data active means inhibition above about 50%
Target sequence (P30305 whole entry, looked up): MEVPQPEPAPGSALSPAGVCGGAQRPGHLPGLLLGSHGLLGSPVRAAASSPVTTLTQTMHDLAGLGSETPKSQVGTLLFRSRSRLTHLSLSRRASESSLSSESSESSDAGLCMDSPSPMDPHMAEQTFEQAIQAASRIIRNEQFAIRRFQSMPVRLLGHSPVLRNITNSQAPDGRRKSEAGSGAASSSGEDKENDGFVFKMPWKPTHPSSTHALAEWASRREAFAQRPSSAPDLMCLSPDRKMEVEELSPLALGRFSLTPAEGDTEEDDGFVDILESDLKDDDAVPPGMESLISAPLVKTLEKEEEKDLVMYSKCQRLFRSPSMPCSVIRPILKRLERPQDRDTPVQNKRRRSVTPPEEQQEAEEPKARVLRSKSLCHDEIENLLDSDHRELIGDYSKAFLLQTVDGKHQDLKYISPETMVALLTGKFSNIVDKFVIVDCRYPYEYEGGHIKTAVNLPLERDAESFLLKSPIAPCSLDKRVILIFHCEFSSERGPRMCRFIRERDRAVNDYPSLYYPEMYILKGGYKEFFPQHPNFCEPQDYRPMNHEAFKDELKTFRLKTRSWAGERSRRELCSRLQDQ
ROCK2 blocker: blocks human Rho kinase 2 activity; O75116; purified ROCK2, Kinase-Glo ATP depletion luminescence; inhibition, % at 6 µM; 0.35% of 60,000 active; AID 604;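 active means inhibition above the screen-wide mean inhibition plus 3 SD, cut at about 18% in these data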
Redox 05 DTT: generates H2O2 by redox cycling in 0.5 mM DTT; shares compounds with Cdc25B block; cell-free redox cycling H2O2 generation; EC50, µM; 50% of 30 active; AID 682; in the data active means EC50 below about 30 µM
Redox 1 DTT: counter-screen for Cdc25B probes: redox cycling H2O2 in 1 mM DTT; shares compounds with Cdc25B block; cell-free redox cycling H2O2 generation; EC50, µM; 30 tested, under 10 active; in the data active means EC50 below about 50 µM
Hits are given with their value; n = inactive; u = inconclusive; x = no result given. Shown are actives, neighbours in structure and some others; about 1% of the full set was active somewhere.

SMILES	JNK3 blocker	Hsp90 inh	MKP-1 inh	PKA inh	Cdc25B block	ROCK2 blocker	others
Nc1cccc2cnccc12	n	63	n	n	81	26	Redox 05 DTT=n;Redox 1 DTT=n
CCn1c(CSc2nccn2C)nc2cc(C(=O)O)ccc21	n	89	n	n	n	n
N#Cc1cccc2cnccc12	n	n	n	n	n	n
O=C(c1sc2ccccc2c1Cl)N(Cc1ccco1)C1CCS(=O)(=O)C1 (stereo not drawn)	n	54	n	n	n	n
CCNC(=O)C1OC(n2cnc3c(NCc4ccccc4)ncnc32)C(O)C1O (stereo not drawn)	x	n	x	x	x	x
COc1ccc2nccc(C)c2c1	x	n	x	x	x	x
Cc1ccc(S(=O)(=O)N2CCC(C(=O)N[C@@H](C)C(=O)Nc3ccc4c(c3)OCO4)CC2)cc1	n	65	n	n	n	n
COc1cc(NCCC(=O)O)c2ncccc2c1	x	n	x	x	x	x
CC(=O)Nc1cc(OC(C)=O)c2nonc2c1OC(C)=O	47	91	n	n	100	84	Redox 05 DTT=3.9;Redox 1 DTT=14
O=C(NC1CC1)c1c[nH]c2ccc(S(=O)(=O)Nc3cccc(C(F)(F)F)c3)cc2c1=O	n	n	52	n	n	n
CCOC(=O)N1CCC(NC(=O)c2ccc3c(c2)sc2nc(-c4ccc(OC)cc4)cn23)CC1	n	n	n	n	n	n
CCCN1C=CC(=C2C(=O)c3ccccc3C2=O)C=C1	56	n	n	n	n	n
O=C(Nc1nccs1)c1ccc(COc2ccccc2Br)o1	n	n	n	n	n	n
CCSC1(SCC)N=C(N)C2(C#N)C(c3ccccc3)NC(C)=C(C)C12C#N (stereo not drawn)	n	n	n	n	n	n
COc1cccc2c1NC(C(=O)O)C1CC=CC21 (stereo not drawn)	n	n	n	n	51	n	Redox 05 DTT=n;Redox 1 DTT=n
CC1CCc2nc(N)c(C#N)c(-c3cccnc3)c2C1 (stereo not drawn)	x	x	n	x	n	x
[N-]=[N+]=Nc1ccc(C(=O)CSC[C@H](NC(=O)CC[C@H](N)C(=O)O)C(=O)NCC(=O)O)cc1	x	n	x	x	x	x
COc1cc(C2=NOC(C(=O)Nc3ccc(C(C)=O)cc3)C2)cc(OC)c1OC (stereo not drawn)	n	n	n	n	n	n
O=C(COc1ccccc1)N1CCN(S(=O)(=O)c2cccs2)CC1	n	x	n	n	61	n
C=C(C)COc1ccc(-c2nc(N)ncc2-c2ccc(OC)cc2)c(O)c1	23	n	n	n	n	n
C[C@@H](NC(=O)/C(C#N)=C/c1ccc(O)c(O)c1)c1ccccc1	x	77	x	x	x	x
CC(=NCc1ccco1)c1c(C)[nH]n(-c2nc3ccccc3s2)c1=O	20	n	n	n	n	n
O=C1c2ccccc2C(Nc2cccnc2)N1Cc1ccc2c(c1)OCO2 (stereo not drawn)	n	n	n	n	n	n
CCCCn1c(NC(=O)c2ccc(F)cc2)c(C#N)c2nc3ccccc3nc21	n	n	u	n	79	n
O=c1ccc2ccc(O)c(O)c2o1	x	69	x	x	x	x
SMILES	JNK3 blocker	Hsp90 inh	MKP-1 inh	PKA inh	Cdc25B block	ROCK2 blocker	others
COc1cccc2c1C(=O)c1c(O)c3c(c(O)c1C2=O)C[C@@](O)(C(C)=O)C[C@@H]3O[C@H]1C[C@H](N)[C@H](O)[C@H](C)O1	n	80	n	n	n	n
CN(C)c1ccc(N=Cc2nc(-c3ccccc3)oc2O)cc1	n	54	n	n	n	n
COC(=O)c1ccccc1OC(=O)c1ccc(Br)o1	n	n	n	n	n	n
O=C(CCCn1c(=O)[nH]c2cc(Cl)ccc2c1=O)NCC1CCCO1 (stereo not drawn)	23	n	n	n	n	n
N#Cc1c(NCc2ccccc2)ccnc1NCc1cccnc1	75	n	n	n	n	n
CC1=CC(C#N)(C#N)C(C#N)(C#N)C(c2ccccc2)N1 (stereo not drawn)	n	51	n	n	n	n
O=C1c2ccccc2C(=O)N1Cc1ccco1	n	n	n	n	n	n
O=c1c2ccccc2nc(-c2ccco2)n1CCCn1ccnc1	18	n	n	n	n	n
COc1ccc(-c2cnc(N)nc2-c2ccc(OC)cc2O)cc1	31	n	n	n	n	n
Cc1ccc2c(c1)C1C=CCC1C(C(=O)O)N2 (stereo not drawn)	n	n	n	n	51	n	Redox 05 DTT=n;Redox 1 DTT=n
C[C@H](NC(=O)/C(C#N)=C/c1ccc(O)c(O)c1)c1ccccc1	x	75	x	x	x	x
O=C(O)c1cccc(N2CCCC2)c1	n	n	n	n	n	n
COc1cccc(Oc2cnc(N)nc2-c2ccc(OC)cc2O)c1	n	n	n	n	n	n
COc1ccc(OC)c(NC(=O)CSc2nnc(Cc3cccn3C)n2CCc2ccccc2)c1	n	n	65	n	n	n
CCCCc1ccc(S(=O)(=O)Nc2cc(OC)cc3cccnc23)cc1	x	n	x	x	x	x
Cc1ccc2nc(C)cc(OCC(=O)O)c2c1	n	n	n	n	n	n
COc1cc2c(cc1OC)[C@@H](c1ccccc1)CN(C)CC2	x	n	x	x	x	x
COc1cc(NCC(O)CN(CC(C)C)CC(C)C)c2nc(C)ccc2c1 (stereo not drawn)	x	n	x	x	x	x
CSc1ccccc1N=Cc1nc(-c2ccccc2)oc1O	n	n	n	n	n	n
N[C@@H](CCCC(=O)O)C(=O)O	x	n	x	x	x	x
O=C(Nc1ccc(N2C(=O)C3C4C=CC(C4)C3C2=O)cc1)Nc1nncs1 (stereo not drawn)	n	n	n	n	n	n
N#C/C(=C\c1ccc(O)c(O)c1)C(=O)NCCCNC(=O)/C(C#N)=C/c1ccc(O)c(O)c1	x	81	x	x	x	x
Cc1cc(C(=O)NCc2ccco2)cs1	n	x	n	n	n	n
Cc1nc2c(C)cccn2c1/C(O)=C1\C(=O)C(=O)N(CCN(C)C)C1c1ccncc1 (stereo not drawn)	n	n	n	n	56	n
OC[C@H]1O[C@@H](n2cnc3c(Nc4ccccc4)ncnc32)C(O)[C@H]1O (stereo partly drawn)	x	n	x	x	x	x
c1ccc2nc3c(nc2c1)c1ccccc1n3CCN1CCOCC1	18	n	n	n	n	n
COc1[nH]c2ccc(F)cc2c1C(=O)OCC1CCN(CCNS(C)(=O)=O)CC1	x	n	x	x	x	x
CCS(=O)(=O)NCc1ccc2[nH]c3c(c2c1)CCCC3	n	71	n	n	n	n

From PubChem BioAssay
